For 83 compounds, inhibition results are on record in PubChem BioAssay AID652068 (The Scripps Research Institute Molecular Screening Center, 2013).

Structures are written as SMILES. Values joined by “and” are separate entries in the source; they are usually repeats but may differ in a detail not shown here. Equal values may be shown once. The campaign covered roughly 4,300 compounds. About 4,000 (93%) were called active. The set was probably picked from earlier hits. Only a sample is shown. A number with no mark means an inactive call.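 The calls were made as follows: active = inhibition above its plate's cutoff, the mean test-well inhibition plus 3 SD (cut at about 4.8% in these data); inactive = the rest.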

The test can be described thus: DNA CAG/GTC dye complex inhibitors – biochemical, fluorescence, TO-PRO-1 dye, d(CAG) DNA oligo, counter-screen for rCAG RNA repeat binder project (AID 652068).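 Also: 0% = DNA dye mix with DMSO and 100% = 100 µM mitoxantrone; hits displace the dye from DNA and so lower well fluorescence.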 To be noted: d(CAG) DNA oligo TO-PRO-1 dye displacement, at 3 µM, stronger effect = higher value.
As usually defined, the inhibition is the percentage by which the read-out fell short of the control. For the compound `Cc1cc(Br)cn2c(Cc3cccc(F)c3)c(-c3cccc(Br)c3)nc12`, the inhibition was 2.14%. On to `COc1ccc(OCC(=O)Nc2nnc(-c3ccco3)s2)cc1`, for which the inhibition was 8.39% (active). With `CC(C)c1nc(SCC(=O)Nc2cccc(C(=O)O)c2)c2c3c(sc2n1)CCCC3` the figure was 20% (active); with `CC(=N\NC(=O)c1cc(Br)ccc1O)/C(=N/O)C(=O)Nc1ccccc1`, 3.8%. Next, `Cc1oc2cc([N+](=O)[O-])c(O)c([N+](=O)[O-])c2c1C(=O)c1ccc(Br)cc1`: 15.8% (active).

As for `O=C(O)c1cccc(NC(=O)c2cc(-c3cccc(Cl)c3)nc3ccccc23)c1`, the inhibition was 14.3% (active). With `CCOC(=O)c1c(NC(=O)C2CC=CCC2C(=O)O)sc(C)c1CC` (stereo not drawn) the figure was 5.11% (active).

With `Cc1ccc(OCCC(=O)Nc2ccc(S(=O)(=O)Nc3nccs3)cc2)cc1`, the inhibition is 14.7% (active). Consider `CCc1nnc(NS(=O)(=O)c2ccc(NC(=S)NC(=O)c3cccs3)cc2)s1`, for which the inhibition was 16.6% (active). With `CC(=O)N(c1ccc2oc(=O)sc2c1)S(=O)(=O)c1ccc(C)cc1` the figure was 3.88%; with `COC(=O)c1ccc(COc2ccc(/C=C/C(=O)c3ccc(OC)c(CSCC(=O)O)c3)cc2OC)cc1`, 24.1% (active).

For the compound `CCOC(=O)c1csc(NC(=O)Nc2cccc(OC)c2)n1`, the inhibition was 16.7% (active). Next, `CSc1ccc(C=Nn2c(-c3ccc(F)cc3)n[nH]c2=S)cc1`: 11.3% (active); `COC(=O)c1c(NC(=O)C2CC(C)=C(C)CC2C(=O)O)sc2c1CCCCC2` (stereo not drawn): 20.6% (active). Next, `O=C(Nc1ccccc1)Nc1nc2ccccc2s1`: 14.7% (active). On to `Cc1ccc(NC(=O)CC2S/C(=N/N=C3\CCCc4ccccc43)NC2=O)cc1` (stereo not drawn), for which the inhibition is 17.1% (active). With `NS(=O)(=O)c1ccc(NC2=CC(c3ccc(F)cc3)N(c3ccc(S(N)(=O)=O)cc3)C2=O)cc1` (stereo not drawn) the figure was 15% (active); with `COc1ccc(C(CNC(=O)c2cccc(S(=O)(=O)Nc3ccccc3Cl)c2)N2CCOCC2)cc1` (stereo not drawn), 27.5% (active); with `Cc1c(C)c2c(OCC(=O)N[C@@H](C(=O)O)c3ccccc3)cc3c(c2oc1=O)CCC(C)(C)O3`, 12.5% (active). Next, `CCOc1cc(/C=C(\C#N)c2nc(-c3cccs3)c(NC(C)=O)s2)ccc1O`: 16.7% (active). With `CCCc1ccc(OCC(=O)NNC(=S)NC(=O)c2ccco2)cc1` the figure was 14.4% (active). Turning to `COCCNC(=O)Nc1ccc2nc(-c3ccco3)c(-c3ccco3)nc2c1`, the inhibition was 28.6% (active). With `COc1cccc(/C=N/Nc2ccc(S(=O)(=O)Nc3ccccc3C(=O)O)cc2[N+](=O)[O-])c1O` the figure was 79.1% (active); with `Cc1ccc(N=C2NC(=O)/C(=C/C=C/c3ccco3)S2)cc1C`, 23.8% (active). Next, `CCN(CC)C(=O)CSC(Nc1cccc(F)c1)=C(C#N)C#N`: 13.2% (active).

With `COc1ccccc1/C=C/C=N/n1c(-c2ccc(Cl)cc2Cl)n[nH]c1=S`, the inhibition was 15.2% (active). With `Cc1cc(/C=N/Nc2ccc([N+](=O)[O-])cn2)c(C)n1-c1cccc(C(=O)O)c1` the figure was 10.4% (active).

Turning to `Cc1ccc(Cn2c(SCC(=O)N/N=C/c3ccccc3OCC(=O)O)nc3ccccc32)cc1`, the inhibition is 23% (active).

As to `CSc1nnc(NC(=O)c2nc(S(=O)(=O)Cc3ccc(C)cc3)ncc2Cl)s1`, the inhibition was 11.6% (active).

Consider `COc1cc2ccccc2cc1C(=O)Nc1ccc(S(=O)(=O)Nc2cc(C)on2)cc1`, for which the inhibition was 23.6% (active). With `COc1cc(C(=O)Nn2c(O)c(C3=c4ccccc4=NC3=O)sc2=S)ccc1O` the figure was 8.15% (active); with `O=C1Oc2ccccc2C(=O)/C1=C/c1ccccc1O`, 10.7% (active). As for `Cc1cc(/C=C2/C(=N)N3C(=NC2=O)SN=C3S(C)(=O)=O)c(C)n1-c1ccccc1`, the inhibition was 53.2% (active). Next, `Cc1ccc(C(=O)Oc2coc(CSc3nnc(NC(=O)c4cccs4)s3)cc2=O)cc1C`: 23.1% (active).

Regarding `N#Cc1ccccc1CN1C(=O)S/C(=C/c2cccn2-c2cccc(C(=O)O)c2)C1=O`, the inhibition is 25.7% (active). Turning to `O=[N+]([O-])c1cc(Br)c(O)c(/C=N/Nc2nc3ccccc3s2)c1`, the inhibition was 83.5% (active). Next, `Cc1sc(NC(=O)c2ccc3ncsc3c2)c(C(N)=O)c1C`: 7.12% (active); `CC1(C(=O)NS(=O)(=O)Cc2cccc(Cl)c2)CCN1C(=O)Cc1ccc(Cl)cc1Cl` (stereo not drawn): 36.2% (active); `C=C1c2c(Cl)ccc(O)c2C(O)=C2C(=O)[C@]3(O)C(O)=C(C(N)=O)C(=O)[C@@H](N(C)C)[C@@H]3[C@@H](O)C12` (stereo partly drawn): 38% (active).

Turning to `CCc1nnc(NS(=O)(=O)c2ccc(NC(=O)c3cccc(OC(F)(F)C(F)F)c3)cc2)s1`, the inhibition is 22.8% (active). Next, `Cc1ccccc1-c1ccc2c(c1)O[C@@H](CN(C)Cc1ccc(C(=O)O)cc1)[C@@H](C)CN([C@H](C)CO)S2(=O)=O`: 21.1% (active); `O=c1cc(CN2CCN(S(=O)(=O)/C=C/c3ccccc3)CC2)c2ccc(O)cc2o1`: 13.1% (active).

As for `COc1cc(/C=C2/C(=O)NN(c3cccc(Cl)c3)C2=O)cc(Br)c1O`, the inhibition was 9.22% (active). For `C=CCn1c(=S)[nH]c2scc(-c3ccco3)c2c1=O`, the inhibition was 15.4% (active). With `CCc1ccc(N2CC(C(=O)Nc3ccc(S(=O)(=O)Nc4nccs4)cc3)CC2=O)cc1` (stereo not drawn) the figure was 16.7% (active); with `Cc1ccc([C@@H]2CC=C(C(=O)O)[C@H](c3cccc(Cl)c3)N2S(=O)(=O)c2ccc(C)cc2)cc1`, 41.1% (active); with `NC(c1ccccc1)c1csc(NC(=O)Nc2cccc(C(F)(F)F)c2)n1` (stereo not drawn), 15.2% (active). Next, `Cc1ccc2nc(N3C(=O)C(O)=C(C(=O)c4ccco4)C3c3cccc(O)c3)sc2c1` (stereo not drawn): 37.6% (active); `COc1ccc(NS(=O)(=O)c2cc(C(=O)Nc3ccccc3C(=O)O)ccc2C)cc1`: 18.6% (active); `Cc1sc2nc(SCC(=O)c3ccc(O)c(O)c3)n(Cc3ccco3)c(=O)c2c1C`: 31.4% (active). In the case of `Cc1ccc(S(=O)(=O)N2[C@@H](c3cccc4ccccc34)C(C(=O)O)=C[C@H]2C(C)(C)C)cc1`, the inhibition was 15.6% (active). Next, `Cc1cccc(OCC(=O)Nc2ccc(C(=O)O)cc2NC(=O)COc2cccc(C)c2)c1`: 11.1% (active); `CCOc1cc(C(=O)Nc2ccc(S(=O)(=O)Nc3cnc4ccccc4n3)cc2)cc(OCC)c1OCC`: 26.9% (active).

On to `Cc1ccc(S(=O)(=O)NCCC(c2ccccc2)c2ccccc2)cc1C(=O)O`, for which the inhibition was 5.44% (active).

Consider `COc1ccc(-c2cc(C(=O)NC(Cc3c[nH]c4ccccc34)C(=O)O)c(C)o2)cc1OC` (stereo not drawn), for which the inhibition is 16.9% (active). Next, `COc1cc(NC(=O)c2ccccc2NS(=O)(=O)c2ccc(Cl)s2)cc(OC)c1`: 46.6% (active).

Consider `Cc1cc(OC(C)C(=O)Nc2ccc(S(=O)(=O)Nc3onc(C)c3C)cc2)cc(C)c1Cl` (stereo not drawn), for which the inhibition is 26.6% (active).

With `O=C(N/N=C/c1cccnc1)c1cc2ccccc2cc1O`, the inhibition is 4.9% (active). With `CCOc1ccc(-n2c(O)c(/C=N/Nc3nnc(C)c(=O)[nH]3)c3ccccc3c2=O)cc1` the figure was 22.9% (active); with `Cc1ccc(NC(=S)NNC(=O)CSc2nnc(SCc3ccccc3Cl)s2)cc1`, 18.8% (active); with `O=C(Nc1ccc(S(=O)(=O)Nc2nccs2)cc1)c1cccc(S(=O)(=O)N2CCOCC2)c1`, 5.67% (active).

On to `Cc1cc(F)ccc1S(=O)(=O)Nc1ncnc2scc(-c3ccc(F)cc3)c12`, for which the inhibition was 34.7% (active). Next, `COc1ccccc1C1C(C#N)=C(N)Oc2c1c(-c1ccccc1)nn2-c1ccccc1` (stereo not drawn): 12% (active). With `Cc1oc2c(F)c(F)c(F)c(F)c2c1S(=O)(=O)Nc1cccc(C(F)(F)F)c1` the figure was 13.1% (active); with `O=C(Nc1cccc(F)c1)c1cc(-c2ccco2)nc2ccccc12`, 3.28%; with `Cc1cc(NS(=O)(=O)c2ccc(NC(=O)CSc3nnc(SCc4ccc(F)cc4)s3)cc2)nc(C)n1`, 13% (active). With `O=C(Nc1cccc(Cl)c1)Nc1ccccc1NS(=O)(=O)c1cccs1` the figure was 9.83% (active); with `COC(=O)c1sccc1NC(=O)CSc1ccccc1NS(=O)(=O)c1cc(Cl)ccc1Cl`, 32.6% (active).

As to `Cc1ccc(Nc2nc(CSc3nnnn3-c3ccccc3)cc(=O)[nH]2)cc1`, the inhibition was 16.6% (active). Next, `CCN1C(=O)/C(=C2/Sc3ccccc3N2CCCS(=O)(=O)O)SC1=S`: 7.23% (active) and 13.9% (active); `COc1ccc2[nH]c3c(C)c4cc[n+](C)cc4c(C)c3c2c1`: 61.2% (active); `Cc1ccc(-c2csc(C(C#N)=C(O)CN3CCN(C(=O)c4ccco4)CC3)n2)cc1`: 18.7% (active).

Regarding `N#Cc1c(-c2ccccc2)nc(SCc2ccc([N+](=O)[O-])cc2)[nH]c1=O`, the inhibition is 17.4% (active). On to `CC1CCCCN1S(=O)(=O)c1ccc(C(=O)Nc2nnc(-c3cccs3)o2)cc1` (stereo not drawn), for which the inhibition is 14.2% (active). With `COC(=O)c1sc(-c2ccc(C(C)(C)C)cc2)cc1NC(=O)/C=C/C(=O)O` the figure was 41.3% (active).

With `O=C(N/N=C/c1cc(Cl)cc([N+](=O)[O-])c1O)C(O)(c1ccccc1)c1ccccc1`, the inhibition was 17.8% (active). `CCOc1ccc(C(=O)Nc2ccc(S(=O)(=O)Nc3cc(C)on3)cc2)cc1`: the inhibition was 6.38% (active). Next, `Nc1cccc(-c2cc(-c3ccccc3)nc(-c3cccc(N)c3)n2)c1`: 6.95% (active); `O=C(O)c1ccc(NN=CC2=C(N3CCOCC3)/C(=C/c3ccccc3)CC2)cc1`: 30.8% (active). Next, `Cc1ccc(-n2c(SCC(=O)Nc3ccc(S(=O)(=O)Nc4nccs4)cc3)nnc2-c2ccncc2)cc1`: 35.9% (active); `O=S(=O)(Nc1ccc(O)c2ccccc12)c1ccc(OC(F)(F)F)cc1`: 23.5% (active).

Turning to `N#Cc1c(-c2ccccc2)cc(-c2ccccc2)nc1SCC(=O)O`, the inhibition is 13% (active).

As for `O=C(Nc1ccccc1)Nc1nnc(COc2ccccc2F)s1`, the inhibition is 24.9% (active).
